# Most compounds without a hit are left out; they make up all but 7% or so of the library.
# rCAG RNA binder – binds r(CAG) RNA repeats; AID 651821; r(CAG) RNA repeat, TO-PRO-1 dye displacement fluorescence; inhibition, % at 3 µM; hit rate 1.3% among 370,000;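 active = inhibition above the plate cutoff, the mean of all test compounds on that plate plus 3 SD, cut at about 35% in these data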;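 note: 0% = DMSO alone and 100% = 100 µM mitoxantrone as full dye displacement; higher means more dye released from RNA so lower well fluorescence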
# KLK7 zymogen act – activators of human kallikrein-7 zymogen; P49862; purified proKLK7, EDANS-DABCYL substrate fluorescence; 100% is mature enzyme control, 0% vehicle; activation, % at 7 µM; hit rate 0.9% among 370,000; AID 652039;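 active = activation above the mean of all tested compounds plus 3 SD, computed per campaign excluding outliers beyond control limits, cut at about 13% in these data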
# ADAM10 inh – inhibits human ADAM10. O14672. recombinant ADAM10, EDANS/DABCYL FRET peptide cleavage, 3 h. inhibition, % at 7 µM. hit rate 0.62% among 370,000. AID 720582;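 active = inhibition above a per-campaign cutoff equal to the mean of compounds falling between control-based bounds plus 3 SD, cut at about 20% in these data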;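 note: 0% = DMSO wells while the 100% control is not disclosed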
# ADAM17 inh – inhibits human ADAM17 | P78536 | recombinant ADAM17, EDANS/DABCYL FRET peptide cleavage | inhibition, % at 6.95 µM | hit rate 0.83% among 370,000 | AID 720648;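 active = inhibition above the mean of compounds lying between control limits plus 3 SD, set per campaign, cut at about 8.5% in these data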;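 note: 0% = DMSO-only wells as the low control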
# AHR activator – human AHR activation; P35869; AHR-responsive luciferase reporter cells, luminescence; activation, % at 5 µM; hit rate 2.5% among 320,000; in the data active = activation above about 47%;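 note: 0% = vehicle wells and 100% = reference agonist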
# Target sequence (P35869 whole entry, looked up): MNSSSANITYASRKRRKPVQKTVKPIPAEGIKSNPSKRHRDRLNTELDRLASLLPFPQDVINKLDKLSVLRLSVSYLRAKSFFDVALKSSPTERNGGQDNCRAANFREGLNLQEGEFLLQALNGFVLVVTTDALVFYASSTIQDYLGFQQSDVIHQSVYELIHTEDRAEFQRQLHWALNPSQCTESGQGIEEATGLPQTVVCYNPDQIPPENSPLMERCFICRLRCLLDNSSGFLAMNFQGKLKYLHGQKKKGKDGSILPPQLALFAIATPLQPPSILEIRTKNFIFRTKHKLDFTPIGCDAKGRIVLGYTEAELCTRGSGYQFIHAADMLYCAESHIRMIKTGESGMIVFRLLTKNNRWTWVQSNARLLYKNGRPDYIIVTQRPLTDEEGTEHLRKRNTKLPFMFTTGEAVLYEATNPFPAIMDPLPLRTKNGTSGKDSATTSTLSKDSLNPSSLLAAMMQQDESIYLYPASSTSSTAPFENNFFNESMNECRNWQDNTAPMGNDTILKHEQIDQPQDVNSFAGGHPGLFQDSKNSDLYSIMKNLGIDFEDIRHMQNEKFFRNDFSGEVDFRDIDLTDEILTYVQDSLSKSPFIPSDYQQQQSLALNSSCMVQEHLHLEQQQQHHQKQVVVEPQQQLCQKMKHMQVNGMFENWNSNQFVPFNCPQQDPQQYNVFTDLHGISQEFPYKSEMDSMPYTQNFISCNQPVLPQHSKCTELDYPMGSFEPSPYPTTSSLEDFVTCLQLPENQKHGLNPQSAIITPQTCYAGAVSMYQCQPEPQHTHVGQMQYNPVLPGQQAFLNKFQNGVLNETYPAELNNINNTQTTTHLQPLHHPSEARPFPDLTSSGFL
# NR3A LBD binder – modulators (binders) of human NR3A ligand-binding domain. Tm shift relative to glycine control, % at 25 µM. NR3A LBD differential scanning fluorimetry, Tm shift; 0% = protein alone, 100% = glycine-bound protein. hit rate 2.5% among 340,000;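 active = melting temperature shift of at least 10% of the positive control shift, at one fixed dose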
# Numbers without * were called inactive; . = not tested or not shown.
SMILES,rCAG RNA binder,KLK7 zymogen act,ADAM10 inh,ADAM17 inh,AHR activator,NR3A LBD binder
CC(C)[C@@H](CO)N1Cc2nnn(Cc3ccccc3)c2-c2ccccc2S1(=O)=O,3,0,-5,-2,.,.
COc1cccc(-n2c(SCC(N)=O)nc3c([nH]c4ccccc43)c2=O)c1,-2,0,-32,-10,75*,1
COc1ccc(NC(C)=O)c([N+](=O)[O-])c1[N+](=O)[O-],-1,0,-1,2,.,14*
C[C@H]1[C@@H](C(=O)N2CCCC2)Cc2nc3ccccc3nc2C[C@@H]1c1ccccc1,4,0,-6,-2,.,.
O=C(NNC(=O)c1ccccc1OCc1ccccc1)c1ccccc1F,-1,0,0,0,53*,10*
CC(OC(=O)c1ccc(C(C)(C)C)cc1)C(=O)NC1CCCCC1C (configuration not stated),-10,0,-9,-2,8,1
C/C=C/c1ccc(OCCCCOc2ccccc2C(C)=O)c(OC)c1,-3,0,-6,1,9,18*
O=c1nc(Oc2ccccc2)nc2ncccn12,2,-1,-8,-6,.,.
O=c1c2ccccc2nc(/C=C/c2ccc(O)cc2)n1CCc1ccccc1,7,-2,-16,-9,72*,20*
CN1C2=N[C@@H](c3ccc4ccccc4c3)CC(=O)N2/C(=C\c2ccccc2)[C@H]1c1ccccc1,.,.,-11,-4,.,.
O=C(N/N=C\c1ccc(F)cc1)c1csnn1,3,0,5,-1,21,12*
O=C(NCc1ccc2c(c1)OCO2)c1cccc2c1C(=O)N(C1CCCCC1)C2,3,-1,-8,2,0,0
COC(=O)c1cc(S(=O)(=O)NCCN2CCN(c3ccccc3F)CC2)c[nH]1,-5,0,-7,-3,2,1
COC(=O)c1ccc(-c2sc3nc(N4CCOCC4)c4c(c3c2N)CCCC4)o1,6,-6,-61,-24,2,2
O=c1cc(CN2CCOCC2)c2ccc(O)c(O)c2o1,2,2,-4,-3,3,2
O=C(/C=C/c1ccco1)Nc1cccc(S(=O)(=O)N2CCOCC2)c1,6,0,0,1,50*,-9
COc1cc2c(cc1NC(=O)CSc1nc3cc(Cl)ccc3s1)oc1ccccc12,4,-1,-4,-5,9,32*
COc1ccc(/C=N/NC(=O)c2ccc(Br)cc2)cc1CN1CCOCC1,-4,0,-1,-1,7,-2
COc1ccc(N=C2NC(=O)/C(=C/C=C/c3ccccc3)S2)cc1,7,0,1,1,-2,14*
Cc1ccc(S(=O)(=O)N2c3ccc(F)cc3C[C@H]2CSc2ccccc2)cc1,.,.,6,2,.,.
COc1cc(/C=C(\C#N)c2nc3ccccc3o2)ccc1O,1,0,-174,-34,15,15*
Cn1c(=O)c2cc(NC(=O)CCc3cccc(Cl)c3)ccc2n1Cc1cccc(C(F)(F)F)c1,3,-1,-148,-40,.,.
CCC(C(=O)N1CCOCC1)n1nc(C)n2c(cc3cc(C)ccc32)c1=O (configuration not stated),-5,0,-91,-33,5,11*
O=C(O)c1cccc(CSc2nnc(COc3ccccc3)o2)c1,0,0,-5,-4,-9,11*
CCOP(=O)(OCC)C(NC(=O)Nc1ccc(Cl)c(Cl)c1)C(N)=O (configuration not stated),0,-1,4,3,3,-5
SMILES,rCAG RNA binder,KLK7 zymogen act,ADAM10 inh,ADAM17 inh,AHR activator,NR3A LBD binder
Cc1ccc(Nc2ncnc3ccccc23)cc1,-2,0,-9,-1,65*,-1
O=C(Nc1ccc(Cl)cc1)/C(=C/c1cccc(O)c1)c1nc2ccccc2s1,15,-1,-17,-5,4,26*
O=C(NC1CCCCC1)c1cc(C2CC2)nn1-c1ccccc1,-1,-1,-2,-1,3,0
CC(C)CCC(C)N=Cc1c(O)n(Cc2ccccc2)c(=O)c2ccccc12 (configuration not stated),0,-1,-12,-8,3,-4
CC1(c2nnc(-c3cccc(Cl)c3)o2)CC(c2ccccc2F)=NO1 (configuration not stated),-4,0,3,-4,2,13*
Cc1cccc(CN2[C@@H](C)[C@H](c3ccccc3)Oc3cc(Br)ccc3S2(=O)=O)c1,5,0,0,-1,.,.
N/C(=N\OC(=O)c1ccccc1Cl)c1ccc(Cl)cc1,3,-1,-2,-8,57*,-1
